8 compounds from PubChem BioAssay (NCI) can be followed below.

This is part of a sample that, as a whole, favours compounds with a hit. Of some 83,000 tested, about 20% had one in any assay.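 In brief: 96-well plates, 48 h treatment, single concentration, percent growth endpoint.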 Values without a mark were called inactive. Calls of active or inactive are those of the source. The calls were made as follows: active = growth percent below 10; inactive = the rest.

Common to all, as to assay: NCI-60 one-dose screen, 48 h (100 = growth as untreated, 0 = no growth, -100 = all killed)
For one assay, the system named is SK-MEL-2 melanoma. Conditions: 10 µM unless noted.
The next assay concerns EKVX NSCLC. Conditions: 10 µM unless noted.
The subject of another assay is SN12C renal. Particulars: 10 µM unless noted.
In the next assay the test system is UO-31 renal. Particulars: 10 µM unless noted.
The subject of the next assay is TK-10 renal. Particulars: 10 µM unless noted.
For the next assay, the system named is ACHN renal. Particulars: 10 µM unless noted.
The test system of the next assay is CAKI-1 renal. Conditions: 10 µM unless noted.
The next assay deals with A498 renal. Particulars: 10 µM unless noted.
Another assay has as its system CCRF-CEM leukemia. Conditions: 10 µM unless noted.
The test system of a further assay is MOLT-4 leukemia. Conditions: 10 µM unless noted.
Another assay concerns SR leukemia. Conditions: 10 µM unless noted.
The next assay deals with RPMI-8226 leukemia. Particulars: 10 µM unless noted.
For the next assay, the system named is OVCAR-8 ovarian. Particulars: 10 µM unless noted.
A further assay deals with OVCAR-5 ovarian. Conditions: 10 µM unless noted.
The test system of a further assay is OVCAR-4 ovarian. Conditions: 10 µM.
For a further assay, the system named is IGROV1 ovarian. Conditions: 10 µM unless noted.
Another assay relates to OVCAR-3 ovarian. Conditions: 10 µM unless noted.
A further assay deals with HS 578T breast. Particulars: 10 µM unless noted.
A further assay deals with NCI/ADR-RES ovarian. Conditions: 10 µM unless noted.

Regarding `CCN1c2ccccc2C(Cl)(c2ccc(N(C)C)cc2)c2ccccc21`, the growth in the assay with SK-MEL-2 melanoma is 81.5%; with EKVX NSCLC it was 69.1%; in the assay on SN12C renal, 46.1%; with UO-31 renal, 57.6%; with TK-10 renal, 62.8%; in the assay on ACHN renal, 72.7%. Further, the growth was 62.9% in the assay with CAKI-1 renal; 135% in the assay with A498 renal; 17% with CCRF-CEM leukemia; 65.6% in the assay on MOLT-4 leukemia; 22.6% in the assay with SR leukemia; -28.8% (active) in the assay with RPMI-8226 leukemia. For the same compound, the growth in the assay with OVCAR-8 ovarian is 17.9%; with OVCAR-5 ovarian it was 107%; with OVCAR-4 ovarian, 75.2%; with IGROV1 ovarian, -20.3% (active); in the assay on OVCAR-3 ovarian, 23.2%; in the assay with HS 578T breast it was 102%. Moreover, the growth in the assay on NCI/ADR-RES ovarian is 85.8%.
`COc1cc2c(c(OC)c1OC)-c1cc(I)c(O)cc1[C@@H](NC(C)=O)CC2`: the growth is 53.4% in the assay on SK-MEL-2 melanoma; 60.2% with EKVX NSCLC; 38.6% in the assay with SN12C renal; 25.3% with UO-31 renal; 66.9% in the assay with TK-10 renal; 27.9% in the assay with ACHN renal. The growth was 30.7% with CAKI-1 renal; 49.2% with A498 renal; 30% in the assay with CCRF-CEM leukemia; 33.7% in the assay with MOLT-4 leukemia; 33.2% in the assay on SR leukemia; 12.9% in the assay with RPMI-8226 leukemia. Further, the growth in the assay with OVCAR-8 ovarian was 12.6%; with OVCAR-5 ovarian it was 49.2%; in the assay on OVCAR-4 ovarian it was 37.3%; in the assay on IGROV1 ovarian it was -3.77% (active); with OVCAR-3 ovarian it was 17.5%; in the assay on HS 578T breast it was 76.4%. In addition, the growth in the assay with NCI/ADR-RES ovarian is 25.4%.
As for `CCc1ccc(C2=C/C(=C/c3ccccc3)C(=O)N2CCc2ccc(S(N)(=O)=O)cc2)cc1`, the growth in the assay on SK-MEL-2 melanoma was 104%; in the assay on EKVX NSCLC it was 96.3%; in the assay on SN12C renal, 101%; with UO-31 renal it was 68.4%; in the assay on TK-10 renal, 122%; with ACHN renal, 99%. Further, the growth is 67.8% with CAKI-1 renal; 88.7% in the assay with A498 renal; 106% in the assay with CCRF-CEM leukemia; 97% in the assay on MOLT-4 leukemia; 96.9% with SR leukemia; 110% with RPMI-8226 leukemia. Besides, the growth in the assay with OVCAR-8 ovarian was 100%; with OVCAR-5 ovarian, 109%; in the assay on OVCAR-4 ovarian, 103%; in the assay with IGROV1 ovarian, 91.4%; in the assay on OVCAR-3 ovarian it was 109%; in the assay on HS 578T breast it was 97.5%. For the same compound, the growth in the assay on NCI/ADR-RES ovarian is 104%.
For `CCOC(=O)c1nn(C2CCCCO2)c2ccc(NC(=O)Cn3nnc4ccccc43)cc12` (configuration not stated), the growth is 113% in the assay with SK-MEL-2 melanoma; 98.1% with EKVX NSCLC; 97.6% in the assay with SN12C renal; 82.6% with UO-31 renal; 117% with TK-10 renal; 98.6% with ACHN renal. Moreover, the growth in the assay with CAKI-1 renal was 97.6%; in the assay with A498 renal, 85.8%; with CCRF-CEM leukemia, 117%; in the assay with MOLT-4 leukemia it was 95.9%; in the assay with SR leukemia it was 97.6%; with RPMI-8226 leukemia, 107%. Besides, the growth in the assay on OVCAR-8 ovarian was 101%; in the assay with OVCAR-5 ovarian it was 97.7%; with OVCAR-4 ovarian it was 104%; in the assay on IGROV1 ovarian it was 103%; in the assay on OVCAR-3 ovarian, 110%; in the assay on HS 578T breast, 99.4%. In addition, in the assay with NCI/ADR-RES ovarian, the growth was 104%.
Regarding `Cc1cc(N2CCCCCC2)nc(N2CCN(CC(=O)Nc3ccc4c(ccn4Cc4ccccc4)c3)CC2)n1`, the growth in the assay with SK-MEL-2 melanoma is 52.8%; in the assay on EKVX NSCLC it was 56%; in the assay with SN12C renal, 57.1%; in the assay on UO-31 renal it was 27.7%; in the assay with TK-10 renal it was 83.4%; in the assay with ACHN renal, 55.1%. The growth is 33.3% in the assay with CAKI-1 renal; 8.99% (active) in the assay on A498 renal; 50.2% with CCRF-CEM leukemia; 41.1% in the assay with MOLT-4 leukemia; 23.4% in the assay on SR leukemia; 43.9% in the assay on RPMI-8226 leukemia. For the same compound, the growth in the assay with OVCAR-8 ovarian was 32.5%; in the assay on OVCAR-5 ovarian it was 74.4%; in the assay on OVCAR-4 ovarian, 46.1%; with IGROV1 ovarian, 49.9%; with OVCAR-3 ovarian, 55.4%; in the assay on HS 578T breast, 47.2%. The growth with NCI/ADR-RES ovarian is 37.6%.
Consider `CCOC(=O)c1nn(C2CCCCO2)c2ccc(NC(=O)CN3CCOCC3)cc12` (configuration not stated), for which the growth in the assay with SK-MEL-2 melanoma is 108%; in the assay with EKVX NSCLC, 100%; in the assay with SN12C renal, 101%; in the assay on UO-31 renal, 86.6%; in the assay on TK-10 renal it was 109%; with ACHN renal, 99.6%. Further, the growth in the assay on CAKI-1 renal was 84.2%; in the assay on A498 renal it was 99.9%; in the assay with CCRF-CEM leukemia, 1.49% (active); in the assay on MOLT-4 leukemia it was 96.1%; with SR leukemia, 112%; in the assay with RPMI-8226 leukemia it was 109%. Further, the growth was 99.6% in the assay with OVCAR-8 ovarian; 102% in the assay with OVCAR-5 ovarian; 102% with OVCAR-4 ovarian; 102% in the assay with IGROV1 ovarian; 107% in the assay with OVCAR-3 ovarian; 99.3% in the assay on HS 578T breast. Moreover, the growth with NCI/ADR-RES ovarian is 104%.
As to `O=C(Nc1ccc(CN2CCOCC2)c(C(F)(F)F)c1)c1nc2ccc3[nH]ncc3c2c2c1CCCC2`, the growth with SK-MEL-2 melanoma was 103%; with EKVX NSCLC it was 87.3%; in the assay on SN12C renal it was 94.4%; in the assay with UO-31 renal, 73%; in the assay with TK-10 renal, 104%; in the assay with ACHN renal it was 91.5%. The growth in the assay with CAKI-1 renal was 80.9%; with A498 renal, 113%; in the assay on CCRF-CEM leukemia it was 84.8%; in the assay on MOLT-4 leukemia it was 76.3%; in the assay on SR leukemia, 95.8%; in the assay with RPMI-8226 leukemia, 83.3%. In addition, the growth was 93.5% in the assay with OVCAR-8 ovarian; 104% in the assay on OVCAR-5 ovarian; 91% with OVCAR-4 ovarian; 95.8% in the assay on IGROV1 ovarian; 102% in the assay on OVCAR-3 ovarian; 95.7% in the assay on HS 578T breast. The growth in the assay on NCI/ADR-RES ovarian was 96.3%.
In the case of `CCn1cc(-c2cc(-c3ccc(Cl)cc3)nc(N)n2)c(-c2ccc(Br)cc2)n1`, the growth was 62.7% in the assay with SK-MEL-2 melanoma; 78.1% with EKVX NSCLC; 84.5% with SN12C renal; 67.7% in the assay with UO-31 renal; 80.2% with TK-10 renal; 46.9% in the assay on ACHN renal. Moreover, the growth in the assay on CAKI-1 renal was 51.8%; in the assay on A498 renal, 92%; in the assay on CCRF-CEM leukemia, 82.9%; in the assay with MOLT-4 leukemia it was 83.4%; with SR leukemia, 69.7%; in the assay on RPMI-8226 leukemia it was 66.2%. Also, the growth is 84.9% in the assay with OVCAR-8 ovarian; 68.7% in the assay on OVCAR-5 ovarian; 82.2% with OVCAR-4 ovarian; 68.1% with IGROV1 ovarian; 88.5% with OVCAR-3 ovarian; 96.7% in the assay on HS 578T breast. The growth in the assay on NCI/ADR-RES ovarian is 80.3%.
